# Compound activity from PubChem BioAssay.
# Sfp PPTase inh: Sfp phosphopantetheinyl transferase inhibition | Q9F4F7 | Potency, µM, for inactives: largest response in the series, negative = inhibition, actives largely listed as inhibitors | 3.5% of 310,000 active | Biochemical Sfp PPTase activity, qHTS;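 note: the enzyme is Sfp with the accession as filed and its product quenches rhodamine fluorescence; 0% = enzyme reaction without inhibitor and -100% = no enzyme wells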
#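 After 15 min at room temperature with compound, 15 nM Sfp received 5 uM rhodamine-CoA plus 12.5 uM BHQ-2-ybbR (50 mM Hepes pH 7.6, 10 mM MgCl2). Rate came from the fluorescence difference over 30 min, ex 525/em 598 nm.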
# L3MBTL1 block: L3MBTL1 (human) inhibition | AlphaScreen L3MBTL1–H3K9me1 peptide binding | Potency, µM (doses to about 57.1 µM), for inactives: at the top dose activity, negative = inhibition, most hits filed as inhibitors | 0.66% of 230,000 active; note: % is set by controls: 0 for no effect and ±100 for the full control effect; nearly all actives have a fitted effect of over 60% in size
#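 AlphaScreen proximity signal between nickel-chelate acceptor and streptavidin donor beads (final 10 ug/mL) reports binding of 50 nM L3MBTL1 to 75 nM biotin-H3 K9me1 peptide; complex incubated with compounds 30 min at room temperature; cefsulodin titration as control.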
# G9a inh: blocks human histone lysine methyltransferase G9a; Q96KQ7; G9a H3K9 monomethylation, AlphaScreen, 2 h; Potency, µM (top dose mostly 102 µM), inactives show top-dose activity, negative = inhibition, actives largely listed as inhibitors; 8.8% of 350,000 active; AID 504332; note: % is set by controls: 0 for no effect and ±100 for the full control effect; nearly all actives have a fitted effect of over 75% in size
#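 Enzyme 20 nM + cpd, 15 min RT; add b-H3K9 pep 500 nM / SAM 20 uM; 2 h RT; anti-H3K9me1 Ab 0.5 ug/mL + SA donor / anti-rabbit acceptor beads 20 ug/mL each, 10 min; AlphaScreen read.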
# BAZ2B block: inhibitors of human BAZ2B bromodomain. AlphaScreen BAZ2B-H3K14Ac peptide displacement. Potency, µM (highest dose often 114 µM), inactives show at the highest dose activity change, negative = inhibition, actives largely listed as inhibitors. 4.4% of 360,000 active. AID 504333; note: % is set by controls: 0 for no effect and ±100 for the full control effect; nearly all actives have a fitted effect of over 60% in size
#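 Inhibition is scored as reduced AlphaScreen emission. The BAZ2B/b-H3(5-23)K14Ac complex (50 nM each) in PBS pH 7.4, 0.01% Tween-20 meets compound (up to 110 uM) for 30 min at RT before bead addition.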
# HP1b chromo inh: HP1-beta chromodomain-methylated histone interaction inhibition. P83916. AlphaScreen HP1-beta / biotin-H3K9me3 peptide binding. Potency, µM (highest dose often 114 µM), without a hit: at the highest dose activity change, negative = inhibition, hits mostly inhibitors. 0.56% of 390,000 active. AID 540317; note: nearly all actives have a fitted effect of over 70% in size
#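 AlphaScreen: HP1-beta (50 nM) preformed 30 min with biotin-H3(1-18)K9me3 peptide (50 nM) in PBS pH 7.4, 0.01% Tween-20. Compound added for 30 min at RT, then streptavidin donor/nickel chelate acceptor beads (10 ug/mL) for 30 min.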
# JMJD2A Tudor: blocks the human JMJD2A Tudor domain; O75164; AlphaScreen JMJD2A-Tudor / H3K4me3 peptide binding; Potency, µM (highest dose often 114 µM), inactives show top-dose activity change, negative = inhibition, actives largely listed as inhibitors; 4.4% of 390,000 active; note: % is set by controls: 0 for no effect and ±100 for the full control effect; nearly all actives have a fitted effect of over 50% in size
# Target sequence (O75164 whole entry, looked up, the tested form may be a part): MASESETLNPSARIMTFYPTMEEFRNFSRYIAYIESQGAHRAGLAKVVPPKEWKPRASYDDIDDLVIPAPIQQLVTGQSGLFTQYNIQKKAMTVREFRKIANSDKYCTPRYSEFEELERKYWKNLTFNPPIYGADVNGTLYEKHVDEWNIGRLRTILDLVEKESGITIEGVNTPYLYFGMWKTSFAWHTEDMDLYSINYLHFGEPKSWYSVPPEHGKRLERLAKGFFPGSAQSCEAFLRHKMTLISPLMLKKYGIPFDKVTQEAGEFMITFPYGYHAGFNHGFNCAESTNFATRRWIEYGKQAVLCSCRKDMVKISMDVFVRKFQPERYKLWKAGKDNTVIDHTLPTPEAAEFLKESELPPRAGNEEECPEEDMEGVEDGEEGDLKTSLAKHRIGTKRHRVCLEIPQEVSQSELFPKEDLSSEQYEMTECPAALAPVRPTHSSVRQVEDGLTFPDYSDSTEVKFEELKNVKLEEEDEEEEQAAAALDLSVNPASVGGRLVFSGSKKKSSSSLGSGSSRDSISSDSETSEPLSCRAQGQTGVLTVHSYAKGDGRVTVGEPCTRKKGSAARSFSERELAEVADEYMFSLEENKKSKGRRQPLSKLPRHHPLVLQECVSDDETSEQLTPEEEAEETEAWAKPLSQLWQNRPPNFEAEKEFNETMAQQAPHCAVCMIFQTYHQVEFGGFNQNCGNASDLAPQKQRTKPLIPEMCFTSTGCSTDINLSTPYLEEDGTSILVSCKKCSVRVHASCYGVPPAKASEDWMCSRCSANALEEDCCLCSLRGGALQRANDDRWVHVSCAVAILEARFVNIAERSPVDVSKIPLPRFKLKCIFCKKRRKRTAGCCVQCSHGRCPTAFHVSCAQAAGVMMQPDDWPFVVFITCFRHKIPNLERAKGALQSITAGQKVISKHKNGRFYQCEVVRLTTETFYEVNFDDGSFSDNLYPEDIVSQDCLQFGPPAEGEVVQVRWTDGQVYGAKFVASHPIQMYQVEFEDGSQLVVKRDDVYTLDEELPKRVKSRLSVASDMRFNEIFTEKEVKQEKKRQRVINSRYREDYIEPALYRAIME
# Starred values were filed as active, the others as inactive; ? = inconclusive; . = no result given; [ ] = remark or other dose. A selection: hits, their analogues and other compounds. The true share with any hit is near 12%. Calls come from the whole dose curve; as a rule, active = well fitted curve in the direction sought with a large enough effect; inconclusive = small, poorly fitted or top-dose-only effect, or another doubt; inactive = no such curve, though single readings can be large; an effect the other way counts as inactive or inconclusive. Potency is the fitted concentration of half-maximal effect.
SMILES,Sfp PPTase inh,L3MBTL1 block,G9a inh,BAZ2B block,HP1b chromo inh,JMJD2A Tudor
CCCSCCCNC(=O)c1ccc(Cn2c(=O)c3cccn3c3cccnc32)cc1,.,.,10%[59 µM],2%,39%,10%
CCOC(=O)c1ccc(OS(=O)(=O)c2ccccc2)c(OC)c1,14%,22%,5%[59 µM],65%,69%,89µM*
NC(=O)c1c(N)sc2c1CCC2,22µM*,-1%,.,-13%,1%,-18%
Cc1ccc(NC(=O)CSCC(=O)N(C)CC(=O)Nc2cccc(F)c2)cc1,.,-5%,45µM*,2%,20%,-6%
Cc1nnc(N2CCC(C(=O)NC3CCCCC3)CC2)c2nn(-c3ccc(Cl)cc3)c(C)c12,.,.,-5%[59 µM],-6%,-1%,-12%
O=C(CN1C(=O)C2C3C=CC(C3)C2C1=O)Nc1nc2ccccc2[nH]1 (stereo not given),-2%,.,79µM*,-35%,6%,11µM*
Cc1cc(N2C(=O)C(O)=C(C(=O)c3cc4ccccc4o3)C2c2ccc([N+](=O)[O-])cc2)no1 (stereo not given),18%,.,45µM*,?,6%,-28%
O=C(COC(=O)c1ccccn1)Nc1ccccc1Cl,?,-4%,10µM*,?,-1%,32µM*
Cc1cc(C)nc(N/N=C/c2sccc2C)n1,7%,-6%[11.4 µM],1%,-7%,1%,13µM*
Cc1ccc(C(=O)Oc2ccc(Br)cc2C(=S)N2CCOCC2)cc1,-23%,.,40µM*,-14%,?,-21%
O=C1CCCC/C1=C\Nc1ccccc1C(=O)O,-3%,-3%,50µM*,-28%,13%,?
Cc1cc2oc(C(=O)Nc3ccc(S(N)(=O)=O)cc3)cc(=O)c2cc1C,.,.,-8%[59 µM],-3%,-3%,-24%
COc1ccc(-c2nn(-c3ccccc3)cc2/C=N/Nc2cccc(C(=O)O)c2)cc1,7%,-1%,22µM*,-37%,16%,?
CCOc1cccc(C(=O)NC(=S)Nc2ccc(N3CCN(CC)CC3)cc2)c1,-6%,-14%,14µM*,35µM*,?,56µM*
CC(C)CCNc1nc2c(S(=O)(=O)c3ccc(Br)cc3)nnn2c2ccsc12,.,.,16%[59 µM],5%,56%,-16%
COc1ccc(C(CC(=O)N2CCCC(C)C2)c2c(OC)cc(OC)c3c(-c4ccccc4)cc(=O)oc23)cc1 (stereo not given),-14%,.,17%[12.7 µM],45µM*,-10%,45µM*
CCOc1ccc(-c2ccc(SC)nn2)cc1,8%,?,-1%,-22%,31%,7%
O=c1[nH]c(-c2cccnc2)nc2ccccc12,10%,-2%,-27%,5%,26%,8%
C=CC(=O)Nc1ccc(CN2C(=O)N(c3c(Cl)c(OC)cc(OC)c3Cl)Cc3cnc(NCCCCN(CC)CC)nc32)cc1,.,-12%,.,.,?,56µM*
OC(COc1ccc2cc(Br)ccc2c1)CN1CCCC1 (stereo not given),79µM*,-3%,13%[12.7 µM],-6%,25%,-23%
CCCCCOC(=O)CSc1nc2c(c(=O)[nH]c(=O)n2C)n1CCc1ccccc1,-14%,9%,13µM*,-6%,-15%,8%
O=C(COc1cccc(F)c1)N1c2ccccc2Sc2ccccc21,-9%,8%,7%[59 µM],-2%,?,56µM*
CCCCN(C(=O)c1cc(CC)c(C)s1)c1c(N)n(CC(C)C)c(=O)[nH]c1=O,8%,.,-3%,-26%,33%,-7%
Cc1ccccc1C(=O)NC(=S)NCc1cccnc1,-3%,-8%,?,-18%,10%,-8%
C/C=C/Cn1c(N2CCCCCC2)nc2c1c(=O)[nH]c(=O)n2C,-5%,-5%,-8%[12.7 µM],-3%,-1%,-11%
SMILES,Sfp PPTase inh,L3MBTL1 block,G9a inh,BAZ2B block,HP1b chromo inh,JMJD2A Tudor
CN1CCN(c2cc(=O)n(C3CCCCC3)c(=O)[nH]2)CC1,18%,-1%,35µM*,7%,27%,-15%
Cc1nn(-c2ccccc2)c(N)c1-c1ccccc1,20%,18%,1%,-14%,32%,-16%
CCCOc1ccc(/C=C2\SC(=S)N(CC3CCCO3)C2=O)cc1 (stereo not given),-2%,-18%,3.5µM*,?,?,?
CCCn1c(/N=C/c2ccccc2O)nc2ccccc21,1%,0%,-30%[59 µM],-6%,50%,-7%
CCCN1CCC(=O)N(C(CSc2ccc(Br)cc2)CC(C)C)CC1 (stereo not given),-1%,.,.,.,-22%,-30%
CCCCN1CC2([N+](=O)[O-])C=CC(=O)C([N+](=O)[O-])(C1)C2CC(=O)c1ccccc1 (stereo not given),11%,-2%,45µM*,-6%,17%,-9%
CCCn1c(CCC(=O)O)ccc1-c1ccccc1,-26%,.,5%[59 µM],-1%,?,35µM*
Cn1cccc1C(=O)N1CCC2(CC1)CCN(c1cccc(-c3ccccc3)c1)CC2,1%,.,-19%[12.7 µM],.,.,.
Cc1ccc(-c2nc(CS(=O)CC(=O)N3CCN(c4ccc(Cl)cc4)CC3)c(C)o2)cc1 (stereo not given),.,.,?,-17%,34%,-19%
O=C(CC1SC(=O)N(c2ccccc2)C1=O)Nc1cccc2ccccc12 (stereo not given),20µM*,.,?,-25%,3%,-27%
COc1ccc(/C=C/C(=O)NC(=S)NNC(=O)c2cccs2)cc1OC,-16%,.,?,10%,23%,14%
Cc1ccccc1CSc1nnc(-c2ccco2)n1Cc1ccco1,-11%,-11%,23%[0.501 µM],50µM*,-9%,?
CCNc1ccc(S(=O)(=O)N(C)C)cc1NCC(=O)Nc1ccccc1Cl,2%,-12%,40µM*,?,-24%,?
C#CCOCCOCCOCCNc1nc(N2CCOCC2)nc(N2CCN(C(=O)[C@H]([C@@H](C)O)n3cc(CCCCN)nn3)CC2)n1,6%,3%,45µM*,?,19%,-15%
O=[N+]([O-])c1cccc(-n2cccc2/C=N/Nc2nc(N3CCCCC3)nc(N3CCCCC3)n2)c1,-2%,.,32µM*,.,?,?
O=Cc1ccc(-c2cccc([N+](=O)[O-])c2)o1,0%,10%,.,-7%,10%,-3%
Cc1ccccc1-c1nc(CN2CCC(C(=O)NCc3ccc(F)cc3)CC2)c(C)o1,.,.,-35%[59 µM],?,19%,-29%
CCOC(=O)c1c(N)sc2c1CCSC2,-29%,.,50µM*,?,-10%,-33%
CCn1c(C(c2ccccc2)c2ccccc2)n[nH]c1=S,2%,.,7.9µM*,-7%,-5%,32µM*
Cc1cc(C)c2nc(NNC(=O)c3ccc(S(=O)(=O)N4CCCC(C)C4)cc3)sc2c1 (stereo not given),-8%,?,45µM*,8.9µM*,-22%,?
COc1cccc(-c2csc(N3CCN(C(=O)C4CCCCC4)CC3)n2)c1,?,7%[11.4 µM],14µM*,?,-26%,?
Cc1c(Cl)cccc1NC(=O)CSc1nnc(C)n1-c1ccccc1,7%,-6%,7%[59 µM],.,26%,-14%
CCN(CC)S(=O)(=O)c1ccc2c(c1)c(=O)c(C(=O)N(C)Cc1ccccc1)cn2C,.,.,-2%[59 µM],.,2%,-17%
